# Experimental data taken from paper PMC5540273 (PLoS ONE, 2017).
# Columns and labels:
# Conditions in all cases: concentration: 1 μM, replicates: in singlicate; n = 1
# MST2 = tested on: T1, MST2
# T1 construct: gene STK3
# MST3 = tested on: T2, MST3
# T2 construct: gene STK24
# MST4 = tested on: MST4
# MTOR = tested on: MTOR
# MUSK = tested on: MUSK
# MYLK2 = tested on: MYLK2
# MYLK4 = tested on: MYLK4
# MYLK = tested on: MYLK
# MYO3A = tested on: MYO3A
# MYO3B = tested on: MYO3B
# 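Note: KINOMEscan kinase panel screen.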
SMILES,%Inh (MST2) [%],%Inh (MST3) [%],%Inh (MST4) [%],%Inh (MTOR) [%],%Inh (MUSK) [%],%Inh (MYLK2) [%],%Inh (MYLK4) [%],%Inh (MYLK) [%],%Inh (MYO3A) [%],%Inh (MYO3B) [%]
COc1cc2ncnc(Nc3ccc4nc(-c5ccccc5)[nH]c4c3)c2cc1OC.Cl [GW282450],0,0,0,16,10,0,8,29,21,0
COc1ccccc1CNC(=O)c1cc(C(=O)c2ccccc2C)c[nH]1 [GSK364507],0,0,0,13,7,6,3,19,6,2
COc1ccc2nc(-c3cccc(C)n3)nc(Nc3ccncc3)c2c1 [GSK204919],0,0,0,43,1,0,0,5,0,0
Fc1cccc(COc2nnc(-c3ccc4c(c3)CCO4)o2)c1,0,25,0,3,3,0,4,0,0,5
CS(=O)(=O)c1ccc(-c2c(-c3ncn[nH]3)sc(N3CCOCC3)c2C#N)cc1,13,100,0,74,2,12,29,9,4,4
COc1ccc(C2=C(Nc3cccc(C(=O)O)c3)C(=O)NC2=O)cc1 [SB-390765],0,9,16,0,9,0,0,14,12,0
COc1cc(Nc2nccc(N3CCC(NC(=O)Nc4cc(C)ccc4C)C3)n2)cc(OC)c1OC (centres unmarked) [GSK1379762],0,6,0,10,25,6,0,12,2,0
Fc1cc(Cl)ccc1Nc1ccnc2cc(I)ccc12 [GW551191],9,0,0,8,0,0,0,11,13,0
